# Vif inh: inhibitors of HIV Vif. inhibition, % at 7.49 µM. HEK293T cells, Vif self-association by quenched fluorescence, imaging, 24 h. 340,000 compounds, 0.35% hits. AID 602346; in the data active means inhibition above about 50%, passing the limit was not always enough; inconclusive means no clear call, values can overlap the other calls; inactive means below about 31%
# HSF1 activator: increases HSF-1 driven luciferase reporter signal. 300,000 compounds, 1.7% hits. activation, % at 9 µM. NIH3T3-HGL HSF-1 luciferase reporter, MG132, 8 h; 100% = twice DMSO control signal. AID 504408;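 active means mean replicate activation of at least 50% with a set share of replicates each reaching 50%; inconclusive means only one of those two conditions met; inactive means mean below 50% and too few replicates reaching it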
# esBAF inh: SWI/SNF esBAF complex inhibition; 350,000 compounds, 2% hits; mouse ES cells, Bmi1-luciferase knock-in reporter, 24 h; 100% = twice the neutral-well signal; reporter increase, % at 12.5 µM; in the data active means activation above about 40%; inconclusive means no clear call, values can overlap the other calls;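 further: a rise in the Bmi1 reporter signal indicates esBAF inhibition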
# HSF1 inhib: HSF1 inhibition; AID 2098; 300,000 compounds, 0.77% hits; NIH3T3-HGL HSE-luciferase, MG132-induced, luminescence 8 h; stronger effect = lower value; activity change, negative = inhibition, % at 7.5 µM (by protocol);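 active means more than half of replicate wells show activity change below -50%, luminescence cut by over half; inconclusive means some wells, but at most half, below -50%; inactive means no replicate well below -50%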;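 further: luciferase reports HSF-1 transcriptional activity via heat shock element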
# A number is an active result; 0 = inactive; ? = inconclusive; - = no result given; ! = not active in a repeat. Sampled rows, rich in hits. Any-hit rate of the full collection: about 3.4%.
SMILES,Vif inh,HSF1 activator,esBAF inh,HSF1 inhib
Cc1noc(C)c1CSc1nc2sc(C)c(C)c2c(=O)n1-c1ccccc1,-,0,0,0
COc1cccc(CN2CCN(Cc3cccn3-c3cccnc3)CC2CCO)c1 (stereo unspecified),0,56,-,0
C/C(N)=C(/C#N)C(=O)CSc1nnc(-c2ccc(OC(F)F)cc2)o1,0,78.0,65.1!,0
CC(=O)N[C@@H]1CC[C@@H](CCNC(=O)C2CCCC2)O[C@@H]1CO,-,-,0,-
O=C(Nc1ccc(Br)cc1)c1ccccc1Br,0,53.3,78.5,0
CCOc1cccc(C(=O)Nc2cccc(-c3nnc(-c4ccc(C)cc4)o3)c2)c1,-,0,0,0
N#C/C(=C/c1ccc(N2CCCCC2)o1)c1cccc(F)c1,-,172,74,0
CCOC(=O)N1CCN(S(=O)(=O)c2cc(OCC)ccc2OCC)CC1,0,0,0,0
Cc1ccc(CONC(=O)/N=C/N(C)C)cc1,63,0,0,0
CC(c1nc2ccccc2c(=O)[nH]1)N(C)c1ccc2ccccc2c1 (stereo unspecified),0,0,-,0
CCC(=O)Nc1ccc2c(c1)OC[C@@H](C)N(C(=O)NC(C)C)C[C@@H](C)[C@@H](OC)CN(C)C2=O,-,-,0,-
Cc1ccc(S(=O)(=O)N2CCN(C(=O)c3cccc(F)c3)CC2)cc1,0,0,-,-54
COc1ccc(S(=O)(=O)Nc2cccc3c2O[C@H](CN(C)S(=O)(=O)c2ccccc2)[C@@H](C)CN([C@@H](C)CO)C3=O)cc1,-,-,0,-
Cc1c(C(=O)Nc2nccs2)oc2ccccc12,-,-,69.9,-
Cc1ccc2nc(/C(C#N)=C\c3ccc(N4CCOCC4)o3)[nH]c2c1,0,0,-,0
O=C(Cn1cnc2c(oc3ccccc32)c1=O)c1ccccc1,0,0,70,0
CCSc1ncnc2c1oc1ccccc12,0,0,0,0
CN(C)CC(=O)N[C@H]1CC[C@H](CC(=O)NCc2ccc(Cl)cc2)O[C@H]1CO,-,-,0,-
Nc1ccc(-c2nc3cc([N+](=O)[O-])ccc3o2)cc1,0,58,0,0
O=C1C2CCCCN2C(=O)N1CCCN1CCN(c2ccc(F)cc2)CC1 (stereo unspecified),0,56.8,0,0
COCCNC(=O)c1ccc2c(=O)n(CCOC)c(=O)[nH]c2c1,0,0,-,0
COc1ccc(/C=N/Nc2ccccc2C(=O)O)cc1Cn1cc([N+](=O)[O-])cn1,-,0,47.7,0
COc1ccc2oc(=Nc3ccc(C(=O)O)cc3)c(C(=O)NCc3ccco3)cc2c1,0,0,-,0
CC(=O)c1c(C)[nH]c(C(=O)OCC(=O)NCc2cccs2)c1C,0,-,54.5,-
COCCn1c(=O)[nH]c2cc(C(=O)NC3CCCCCC3)ccc2c1=O,0,0,0,-72
SMILES,Vif inh,HSF1 activator,esBAF inh,HSF1 inhib
COC(=O)C(NNc1ccccc1C)(NC(=O)c1ccc(F)cc1)C(F)(F)F (stereo unspecified),0,80.5,0,0
Cc1c(NC(=O)C(C)OC(=O)c2sc3ccccc3c2Cl)c(=O)n(-c2ccccc2)n1C (stereo unspecified),107.8,0,0,0
O=C(COC(=O)c1ccc(O)cc1O)Nc1ccc2ccccc2c1,0,-,0,-
O=C(NCc1ccco1)c1cc(-c2ccccc2)nc2ccccc12,0,0,0,0
COC(=O)c1ccc(NC(=S)NC2CCCCC2)cc1,0,0,0,0
O=C(CC(=O)c1ccncc1)c1ccccc1,0,-,-,-
Nc1nc2n(c1C(=O)c1ccccc1)CCC2,0,0,0,-70.1
COCC(=O)N1C[C@H](C)[C@@H](OC)CN(C)C(=O)c2ccc(NC(=O)c3ccc(F)cc3)cc2OC[C@H]1C,-,-,0,-
Cc1cccc(C)c1OCc1cc(C(=O)N2CCN(c3ccc(F)cc3)CC2)no1,0,69.9,44.8,0
CC(C)(C)NCC(O)COc1ccccc1C1CCCC1 (stereo unspecified),52,-,0,-
Cc1nnc(N/N=C/c2cc(C)n(-c3ccc(F)cc3)c2C)n1N,0,0,-,-96.0
CC(=O)N1CCN(c2nc3ccc(Br)cc3s2)CC1,0,0,54,0
c1ccc(OCCSc2nc3ccccc3o2)cc1,0,0,87,-61
O=S(=O)(Cc1ccccc1)N1CCCCN2[C@H](CO)[C@@H](c3ccc(-c4ccc(F)cc4)cc3)[C@@H]2C1,-,-,0,-

# Assay outcomes from PubChem.
